In PubChem BioAssay one finds z-score and composite z-score data, which are given here for eight compounds.

Test [1] can be described thus: optical density shifts of acrAB sulA E. coli – strain DRC41, OD650, 48 h, E. coli filamentation inducer project, primary screen (AID 1152).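 Further: E. coli MC1000 strain DRC41 lacking acrAB efflux pump and sulA.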 The following applies: higher = more signal, called active from +8 up or from −8 down.
The nature of test [2]: probe aLefty1 binding on compound microarray – biochemical, small-molecule microarray, 635/667 nm fluorescence, primary screen (AID 1153).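 Further: score merges spot fluorescence with signal-to-noise ratio from the scanned slide images.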 As to conditions: higher = more signal.
Test [3] is described as follows: plasmodial surface anion channel blockers, osmotic lysis – cell-based, P. falciparum Indochina, OD700, 1 h, primary screen (AID 1154). The following applies: P. falciparum Indochina infected RBC osmotic lysis, higher = more signal, called active from +8 up or from −8 down.
Test [4] in a line: plasmodial surface anion channel blockers, osmotic lysis – cell-based, P. falciparum Indochina, OD700, 2 h, primary screen (AID 1155).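 Further: lysis reports solute entry through the parasite surface anion channel PSAC.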 The following applies: P. falciparum Indochina infected erythrocytes, higher = more signal, called active from +8 up or from −8 down.
The nature of test [5]: changes in parasitized red cell lysis, either direction – P. falciparum Indochina, OD700, 3 h, PSAC antagonist project, primary screen (AID 1156). The following applies: P. falciparum-infected erythrocytes, osmotic lysis, higher = more signal, called active from +8 up or from −8 down.
A short description of test [6]: plasmodial surface anion channel blockers, osmotic lysis – cell-based, P. falciparum Indochina, OD700, 18 h, primary screen (AID 1157). The following applies: P. falciparum Indochina infected erythrocytes, osmotic lysis OD700, 18 h; higher = more signal, called active from +8 up or from −8 down.
The nature of test [7]: S6 kinase pathway phospho-S6 level changes – cell-based, A549, cytoblot, luminescence, serum-stimulated, primary screen (AID 1158).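 Further: serum-stimulated A549 lung adenocarcinoma cells; signal is phosphorylated S6 detected by cytoblot immunostaining with HRP secondary.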 The following applies: 5 h, higher = more signal.
Test [8] addresses NADPH oxidase 2 (Homo sapiens) (UniProt P04839). Kind of test: compounds shifting NOX2 Amplex Red fluorescence – cell-based, HEK293-NOX2, PMA-stimulated, NOX inhibitor project, primary screen (AID 1159). Further: test concentration not given here. As to conditions: 45 min, higher = more signal, called active from +8 up or from −8 down.
Test [9] concerns the target NADPH oxidase 4 (Homo sapiens) (UniProt Q9NPH5). As to the kind of experiment: compounds shifting NOX4 Amplex Red fluorescence – cell-based, HEK293-NOX4, tetracycline-induced, NOX inhibitor project, primary screen (AID 1160). As to conditions: HEK293-NOX4, Amplex Red H2O2 fluorescence, 45 min; higher = more signal, called active from +8 up or from −8 down.
The target of test [10] is NADPH oxidase 5 (Homo sapiens) (UniProt Q96PH1). Kind of test: compounds shifting NOX5 Amplex Red fluorescence – cell-based, HEK293-NOX5, NOX inhibitor project, primary screen (AID 1161). As to conditions: HEK293-NOX5, ionomycin, 45 min, higher = more signal.
Test [11] in a line: compound effects on lung adenocarcinoma cell viability – A549, calcein-AM fluorescence, 48 h, basal, profiling panel (AID 1162). Further: test concentration not given here. The following applies: higher = more signal.
Test [12] is described as follows: compound effects on differentiated 3T3-L1 adipocyte viability – cell-based, 3T3-L1 adipocytes, calcein-AM fluorescence, 48 h, basal, profiling panel (AID 1163). Further: test concentration not given here. The following applies: 3T3-L1 adipocytes viability, higher = more signal.
Test [13] in a line: compound effects on hepatocellular carcinoma cell viability – HepG2, calcein-AM fluorescence, 48 h, basal, profiling panel (AID 1164). Further: test concentration not given here. The following applies: higher = more signal.
The nature of test [14]: compound effects on multiple myeloma cell viability – MM1S, calcein-AM fluorescence, 48 h, basal, profiling panel (AID 1165).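 Further: viability of MM1S multiple myeloma cells under basal unstimulated conditions; test concentration not given here.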 The following applies: higher = more signal.
The nature of test [15]: calcein-AM signal in unstimulated myeloma cells – cell-based, calcein-AM fluorescence, 48 h, PK04 Diversity Set, profiling panel (AID 1166).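 Further: cells grown under basal conditions without added stimulus; test concentration not given here.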 As to conditions: RPMI8226 myeloma viability, higher = more signal.
A short description of test [16]: JC-1 mitochondrial signal, unstimulated HepG2 cells – cell-based, JC-1 fluorescence, 24 h, 100 nL compound, profiling panel (AID 1167). Further: test concentration not given here. As to conditions: HepG2 mitochondrial potential, higher = more signal.
The nature of test [17]: JC-1 mitochondrial signal, unstimulated adipocytes – cell-based, JC-1 fluorescence, 3T3-L1 adipocytes, 24 h, 100 nL compound, profiling panel (AID 1168). Further: test concentration not given here. As to conditions: JC-1 mitochondrial fluorescence, higher = more signal, called active from +8 up or from −8 down.
The nature of test [18]: JC-1 mitochondrial signal, unstimulated myeloma cells – cell-based, JC-1 fluorescence, RPMI8226, 24 h, 100 nL compound, profiling panel (AID 1169). Further: test concentration not given here. The following applies: JC-1 mitochondrial potential fluorescence, higher = more signal.
The nature of test [19]: JC-1 mitochondrial signal, unstimulated MM1S myeloma – cell-based, JC-1 fluorescence, 24 h, 100 nL compound, profiling panel (AID 1170). Further: test concentration not given here. The following applies: MM1S mitochondrial potential, higher = more signal.
A short description of test [20]: resazurin metabolic signal in A549 cells – cell-based, resazurin fluorescence, 24 h, PK04 Diversity Set, profiling panel (AID 1171). Further: test concentration not given here. As to conditions: A549 viability, higher = more signal, called active from +8 up or from −8 down. In general terms: Alamar Blue is a resazurin reagent that responds to reducing activity.

The structures appear in SMILES notation. The source made the active and inactive calls.

Chain of NADPH oxidase 5 (Homo sapiens) (Q96PH1 whole entry, looked up): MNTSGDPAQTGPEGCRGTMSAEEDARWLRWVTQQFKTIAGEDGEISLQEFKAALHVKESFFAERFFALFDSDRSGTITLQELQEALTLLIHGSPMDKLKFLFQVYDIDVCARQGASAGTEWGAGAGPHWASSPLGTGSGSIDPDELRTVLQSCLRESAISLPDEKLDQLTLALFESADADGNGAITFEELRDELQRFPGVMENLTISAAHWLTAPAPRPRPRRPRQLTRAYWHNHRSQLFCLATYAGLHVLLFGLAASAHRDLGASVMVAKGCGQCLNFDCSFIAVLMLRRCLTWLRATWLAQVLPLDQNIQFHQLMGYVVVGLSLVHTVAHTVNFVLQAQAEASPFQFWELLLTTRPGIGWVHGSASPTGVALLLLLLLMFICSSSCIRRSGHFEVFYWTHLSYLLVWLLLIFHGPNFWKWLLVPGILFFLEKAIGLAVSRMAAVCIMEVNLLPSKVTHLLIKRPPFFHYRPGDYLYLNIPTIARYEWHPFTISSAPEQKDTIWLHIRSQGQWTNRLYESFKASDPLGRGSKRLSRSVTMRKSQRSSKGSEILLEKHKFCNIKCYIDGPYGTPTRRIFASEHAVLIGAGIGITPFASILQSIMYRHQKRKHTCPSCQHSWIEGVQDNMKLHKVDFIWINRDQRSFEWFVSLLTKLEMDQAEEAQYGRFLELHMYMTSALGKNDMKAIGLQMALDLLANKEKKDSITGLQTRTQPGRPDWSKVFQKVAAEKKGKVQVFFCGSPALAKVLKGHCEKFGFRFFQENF
Chain of NADPH oxidase 2 (Homo sapiens) (P04839 whole entry, looked up): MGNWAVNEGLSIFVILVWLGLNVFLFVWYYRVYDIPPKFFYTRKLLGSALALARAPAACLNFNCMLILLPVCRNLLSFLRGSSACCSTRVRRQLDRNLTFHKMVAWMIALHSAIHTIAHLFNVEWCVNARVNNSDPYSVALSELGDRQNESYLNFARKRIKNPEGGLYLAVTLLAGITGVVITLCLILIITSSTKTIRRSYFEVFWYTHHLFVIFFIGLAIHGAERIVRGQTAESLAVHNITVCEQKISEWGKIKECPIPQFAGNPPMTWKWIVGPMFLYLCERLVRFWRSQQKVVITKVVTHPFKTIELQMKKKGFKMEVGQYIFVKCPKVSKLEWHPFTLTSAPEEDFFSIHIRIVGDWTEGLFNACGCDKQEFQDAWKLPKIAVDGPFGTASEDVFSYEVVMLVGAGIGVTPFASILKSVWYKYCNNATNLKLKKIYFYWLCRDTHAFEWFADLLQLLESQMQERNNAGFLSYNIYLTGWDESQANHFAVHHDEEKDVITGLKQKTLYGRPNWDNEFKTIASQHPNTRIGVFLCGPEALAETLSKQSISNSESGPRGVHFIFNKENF
Chain of NADPH oxidase 4 (Homo sapiens) (Q9NPH5 whole entry, looked up): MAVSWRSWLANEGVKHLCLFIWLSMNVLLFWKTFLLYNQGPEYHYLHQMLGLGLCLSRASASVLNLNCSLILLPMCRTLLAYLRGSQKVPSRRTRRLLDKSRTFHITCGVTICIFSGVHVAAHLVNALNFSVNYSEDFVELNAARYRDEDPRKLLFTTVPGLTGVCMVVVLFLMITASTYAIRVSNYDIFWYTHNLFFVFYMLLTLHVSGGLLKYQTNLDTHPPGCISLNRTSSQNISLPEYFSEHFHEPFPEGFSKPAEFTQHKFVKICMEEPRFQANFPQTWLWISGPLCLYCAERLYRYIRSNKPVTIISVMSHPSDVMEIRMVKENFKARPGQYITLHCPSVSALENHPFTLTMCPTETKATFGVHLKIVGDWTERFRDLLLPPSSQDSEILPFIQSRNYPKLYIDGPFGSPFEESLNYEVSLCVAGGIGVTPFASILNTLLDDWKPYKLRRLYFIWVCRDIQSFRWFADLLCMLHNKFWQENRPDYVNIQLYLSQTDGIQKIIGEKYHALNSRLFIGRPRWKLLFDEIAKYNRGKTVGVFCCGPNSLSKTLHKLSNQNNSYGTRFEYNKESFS

Consider `COC(=O)[C@]1(CCC(=O)OC(C)(C)C)N=C(c2ccc(OCCCO)cc2)O[C@@H]1c1ccccc1N=[N+]=[N-]`, for which the z-score in test [1] is -0.725 (inactive); in test [3], 30.9 (active); in test [4] it was 25.9 (active); in test [5], 1.64 (inactive); in [6] it was 5.32 (inactive); in [7], -0.328. Besides, the z-score is -1.41 (inactive) in test [8]; -0.601 (inactive) in test [9]; -2.4 in test [10]; -1.31 in test [11]; 1.25 in test [12]; -0.527 in test [13]. The z-score in test [14] is -2.84; in test [15], -3.53; in test [16] it was 0.874; in [17], 1.78 (inactive); in [18], -1.02; in test [19] it was -1.57. Besides, the z-score in [20] is -1.46 (inactive). In [2], this compound yielded a composite z-score of 0.0591.
Turning to `C=CC[C@@]12N=C(c3ccc(OCCCO)cc3)O[C@@H]1c1ccccc1N(CCC)C2=O`, the z-score was 1.39 (inactive) in test [1]; 35.3 (active) in test [3]; 36.6 (active) in [4]; 1.75 (inactive) in test [5]; 6.24 (inactive) in [6]; 0.697 in [7]. The z-score in [8] was -3.4 (inactive); in test [9], -0.215 (inactive); in [10], -1.75; in [11], -0.604; in test [12] it was 0.96; in [13], -1.16. In addition, the z-score in [14] is -1.79; in test [15], -3.66; in test [16], 1.07; in [17] it was 2.64 (inactive); in [18], -1.22; in [19] it was -0.994. Also, the z-score in test [20] was 0.0626 (inactive). This compound also returned a composite z-score in test [2] of 0.568.
For the compound `COCCOC(=O)N1C(=O)[C@@]2(c3cc(C#CCC(C(=O)OC)C(=O)OC)ccc31)[C@H](C(=O)Nc1nc3ccccc3s1)[C@H]1C(=O)O[C@H](c3ccccc3)[C@H](c3ccccc3)N1[C@@H]2c1ccc(OCCO)cc1`, the z-score in test [1] is 0.836 (inactive); in test [3], 5.5 (inactive); in test [4], 1.77 (inactive); in test [5] it was 0.832 (inactive); in test [6], 1.39 (inactive); in [7], -0.265. For the same compound, the z-score was 1.75 (inactive) in [8]; 1.03 (inactive) in [9]; 1.33 in test [10]; 0.4 in test [11]; 0.502 in [12]; 0.593 in [13]. The z-score in test [14] is -0.733; in test [15], 0.427; in test [16], -3.27; in test [17] it was 1.05 (inactive); in test [18] it was -0.708; in test [19], 0.327. In addition, the z-score in test [20] is 1.42 (inactive). This compound gave a composite z-score in test [2] of 0.529.
On to `O=C1[C@@H]2[C@@H](CC(COc3ccccc3)=C([C@H](O)CCc3ccccc3)[C@@H]2CO)C(=O)N1Cc1ccccc1`, for which the z-score in test [1] was 0.17 (inactive); in test [3], 27.8 (active); in test [4], 21.8 (active); in [5], -0.602 (inactive); in test [6] it was 2.05 (inactive); in test [7], 0.05. Also, the z-score in test [8] was -2.32 (inactive); in test [9] it was -0.526 (inactive); in [10] it was -1.59; in test [11], -0.137; in [12], -0.331; in test [13], -1.32. The z-score in test [14] was -3.23; in [15], -3.48; in [16], 0.325; in [17] it was -0.0321 (inactive); in [18] it was -1.04; in test [19], -1.33. In addition, the z-score in test [20] is -0.833 (inactive). Besides, the composite z-score in test [2] was -0.0867.
For `COCCOC(=O)N1C(=O)[C@@]2(c3ccccc31)[C@H](c1ccc(O)cc1)N1[C@H](c3ccccc3)[C@H](c3ccccc3)OC(=O)[C@H]1[C@@H]2C(=O)N1CCCCCCC1`, the z-score in [1] was -0.59 (inactive); in [3], -0.0501 (inactive); in [4], 0.619 (inactive); in test [5] it was -0.363 (inactive); in [6] it was 0.14 (inactive); in [7], -0.43. Further, the z-score in test [8] is 0.54 (inactive); in [9] it was 0.898 (inactive); in test [10] it was 1.32; in [11] it was -0.438; in test [12] it was -0.688; in test [13], 0.313. Besides, the z-score in test [14] is -0.474; in test [15], -1.26; in test [16], -1.25; in test [17] it was -1.07 (inactive); in [18], 0.167; in test [19], 0.584. The z-score in test [20] was -0.257 (inactive). The composite z-score in test [2] came out at 2.86.
With `CC(C)(C)N1CC=CC23O[C@@H]4C=CCCOC(=O)C4[C@H]2C(=O)N(CCCCCCO)[C@@H]3C1=O` (stereo not given in full), the z-score is 0.0094 (inactive) in test [1]; 0.683 (inactive) in test [3]; 0.181 (inactive) in [4]; 0.639 (inactive) in test [5]; 0.233 (inactive) in test [6]; 1.78 in test [7]. Also, the z-score in [8] was 0.882 (inactive); in test [9], -0.0325 (inactive); in test [10], 2.08; in [11], 0.0905; in [12], -2.98; in test [13], 0.952. Further, the z-score in test [14] was 1.35; in test [15] it was 0.229; in test [16] it was 0.212; in [17], -0.501 (inactive); in test [18], -0.0402; in test [19], -0.516. Moreover, the z-score in [20] is -0.523 (inactive). For the same compound, the composite z-score in test [2] stood at 0.365.
As for `[N-]=[N+]=Nc1ccccc1[C@@H]1OC(c2ccc(OCCCO)cc2)=N[C@]1(CCS(=O)(=O)c1ccccc1)C(=O)NCC(O)CO` (stereo not given in full), the z-score in [1] was 0.401 (inactive); in test [3], 28.9 (active); in test [4] it was 27.2 (active); in test [5] it was 1.08 (inactive); in test [6], 2.07 (inactive); in [7] it was -0.158. The z-score was -3.11 (inactive) in test [8]; -0.18 (inactive) in test [9]; -1.16 in test [10]; -0.149 in test [11]; -0.375 in [12]; 0.578 in [13]. Also, the z-score was -0.662 in [14]; 0.274 in [15]; -0.148 in [16]; -0.199 (inactive) in [17]; -0.0226 in test [18]; -0.763 in test [19]. Further, the z-score in [20] is 0.575 (inactive). In test [2], this compound had a composite z-score of 0.165.
For `Cc1ccc(C(C)CC(O)C2C=CC3C(=O)N(C)C(=O)C3N2Nc2ccccc2)o1` (stereo not given), the z-score in test [1] is -2.23 (inactive); in [3], 2.46 (inactive); in test [4] it was 0.962 (inactive); in test [5], 0.684 (inactive); in test [6], 1.17 (inactive); in test [7], -1.4. Moreover, the z-score in test [8] is -1.73 (inactive); in test [9], -4.75 (inactive); in test [10], -3.53; in test [11], -0.428; in [12] it was -1.01; in test [13], 0.345. In addition, the z-score was -0.144 in [14]; 0.0166 in [15]; -1.35 in test [16]; -0.592 (inactive) in test [17]; 0.347 in test [18]; -0.249 in [19]. For the same compound, in [20], the z-score was -0.18 (inactive). Further, the composite z-score in test [2] was 0.356.
